# Results filed as inconclusive are left out. Calls of active or inactive are those of the source. The calls were made as follows: active = hit-call score of the fitted dose curve at least 0.9, where 1 is the maximum; inconclusive = response in the unintended direction; inactive = score below 0.9.
# Experiments:
# [1] = test system: zebrafish Androgen Receptor (AR), gene 100005148; assay: ATG_zfAR_XSP1: Attagene TRANS-FACTORIAL Multi-Species (XSP1) HepG2 Assay for zebrafish Androgen Receptor (AR) (AID 2283771)
# Method in brief: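 Gain-of-signal versus DMSO was measured as reporter transcripts quantified by RT-PCR, fluorescent labelling and capillary electrophoresis after 24 h chemical exposure. The cells were HepG2 expressing a chimeric zebrafish AR-GAL4, co-stimulated with 3 nM 6-alpha-fluorotestosterone.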
# [2] = biological target: zebrafish Estrogen Receptor (ESR1), esr1 (gene 259252) (UniProt P57717); assay: ATG_zfER1_XSP1: Attagene TRANS-FACTORIAL Multi-Species (XSP1) HepG2 Assay for zebrafish Estrogen Receptor (ESR1) (AID 2283772)
# Method in brief: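 Exogenous chimeric receptor-GAL4 activity is measured in transiently transfected human HepG2 liver cells after 24 h compound exposure. Reporter transcripts are detected by RT-PCR and fluorescent capillary electrophoresis, analysed for signal gain relative to DMSO.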
# [3] = test system: zebrafish Estrogen Receptor (ESR2B), gene 317733; assay: ATG_zfER2b_XSP1: Attagene TRANS-FACTORIAL Multi-Species (XSP1) HepG2 Assay for zebrafish Estrogen Receptor (ESR2B) (AID 2283773)
# Method in brief: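 Multiplexed TRANS format in transfected HepG2 liver cells, chimeric NR-Gal4 from zebrafish ESR2B. 24 h dosing; medium contains 3 nM 6-alpha-fluorotestosterone. mRNA induction by RT-PCR/CE, positive direction vs DMSO.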
# [4] = test system: frog Estrogen Receptor (ESR2), gene 100174814; assay: ATG_frER2_XSP1: Attagene TRANS-FACTORIAL Multi-Species (XSP1) HepG2 Assay for frog Estrogen Receptor (ESR2) (AID 2283774)
# Method in brief: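 HepG2, transient MRTU transfection (GAL4-UAS reporters, exogenous NR-Gal4 chimeras); 24 h compound exposure; 3 nM 6α-fluorotestosterone co-added; total RNA → RT-PCR → 6-FAM primer extension → HpaI → CE. Positive direction vs DMSO.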
# [5] = biological target: AR (gene 367) (UniProt P10275); assay: ACEA_AR_agonist_80hr: ACEA Biosciences xCELLigence Real-Time Cell Analysis on Androgen Receptor Agonism for Proliferation (AID 2283783);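 also: hits increase impedance growth signal above DMSO baseline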
# Method in brief: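 Impedance (RT-CES) growth signal at 80 h post-dose; 22Rv1 cells, 8-pt 1:4 series, top 100 uM final, DMSO ≤0.5%; duplicate plates; gain-of-signal fit relative to DMSO baseline.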
# [6] = ACEA_AR_agonist_AUC_viability: ACEA Biosciences xCELLigence Real-Time Cell Analysis on Androgen Receptor Agonism for Viability (AID 2283775);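 as to AC50: viability read 80 hours after compound addition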
# Method in brief: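 Viability endpoint from xCELLigence impedance in 22Rv1 prostate cells at 80 h. Eight-point series, 100 uM maximum final.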
# [7] = ACEA_AR_antagonist_AUC_viability: ACEA Biosciences xCELLigence Real-Time Cell Analysis on Androgen Receptor Antagonism for Viability (AID 2283776);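 also: area under impedance growth curve at 80 h after dosing as viability; hits lower the growth signal relative to DMSO meaning cytotoxicity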
# Method in brief: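 22Rv1 human prostate cancer cells were seeded on electrode plates, monitored overnight, then exposed to eight 1:4 dilutions from 100 uM final. Impedance-based growth kinetics at 80 h gave an AUC viability endpoint normalized to DMSO.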
# [8] = biological target: Luciferin 4-monooxygenase (Photinus pyralis) (UniProt P08659); assay: CCTE_Simmons_QuantiLum_inhib_2: CCTE's Firefly Luciferase Inhibition Assay, Simmons Lab (AID 2283767);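 as to AC50: potency for inhibitors that lower luciferase luminescence relative to DMSO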
# Method in brief: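 Cell-free QuantiLum luciferase, 5 ng/well; compounds 5 nM–87.5 uM final, 8 conc, 0.5% DMSO; 30 min, 37C, dark. Detection reagent (150 uM D-luciferin, 147 uM dATP, CoA, DTT, pH 7.8 final) injected per well, kinetic luminescence. Triplicate biological replicates.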
# [9] = ACEA_ER_AUC_viability: ACEA Biosciences xCELLigence Real-Time Cell Analysis on Estrogen Receptor Agonism for Viability (AID 2283782);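 also: hit means loss of impedance signal meaning reduced cell growth or viability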
# Method in brief: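 Read-out: real-time electrical impedance (RT-CES) area under curve, loss of signal taken as reduced viability, normalized to DMSO baseline. T-47D cells, charcoal-stripped serum medium, compounds up to 100 uM final, continuous exposure, 80 h.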
# Sequence of AR (gene 367) (P10275 whole entry, looked up): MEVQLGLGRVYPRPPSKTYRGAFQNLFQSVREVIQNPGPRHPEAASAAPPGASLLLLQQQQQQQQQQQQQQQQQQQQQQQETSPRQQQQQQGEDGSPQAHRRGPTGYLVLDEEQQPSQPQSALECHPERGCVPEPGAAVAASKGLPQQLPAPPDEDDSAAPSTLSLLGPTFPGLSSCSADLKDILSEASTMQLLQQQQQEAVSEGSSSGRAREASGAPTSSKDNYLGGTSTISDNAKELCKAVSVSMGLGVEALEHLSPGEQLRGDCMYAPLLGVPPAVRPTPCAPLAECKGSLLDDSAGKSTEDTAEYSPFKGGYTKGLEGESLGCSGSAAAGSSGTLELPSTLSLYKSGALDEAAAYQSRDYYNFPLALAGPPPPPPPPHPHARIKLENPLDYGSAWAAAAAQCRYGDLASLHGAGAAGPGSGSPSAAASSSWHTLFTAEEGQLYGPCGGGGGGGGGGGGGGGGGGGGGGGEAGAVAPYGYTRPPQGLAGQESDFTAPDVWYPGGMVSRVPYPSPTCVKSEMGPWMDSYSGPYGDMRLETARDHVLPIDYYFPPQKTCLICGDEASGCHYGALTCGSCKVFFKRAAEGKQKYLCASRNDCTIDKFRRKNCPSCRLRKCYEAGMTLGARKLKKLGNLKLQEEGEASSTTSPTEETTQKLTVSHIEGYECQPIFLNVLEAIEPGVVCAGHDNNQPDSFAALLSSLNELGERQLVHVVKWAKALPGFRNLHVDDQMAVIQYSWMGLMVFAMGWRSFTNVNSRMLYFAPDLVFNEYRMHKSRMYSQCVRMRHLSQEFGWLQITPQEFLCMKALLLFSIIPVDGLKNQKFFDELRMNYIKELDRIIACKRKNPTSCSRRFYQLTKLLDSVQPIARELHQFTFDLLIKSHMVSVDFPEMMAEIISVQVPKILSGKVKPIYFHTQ
# Sequence of Luciferin 4-monooxygenase (Photinus pyralis) (P08659 whole entry, looked up): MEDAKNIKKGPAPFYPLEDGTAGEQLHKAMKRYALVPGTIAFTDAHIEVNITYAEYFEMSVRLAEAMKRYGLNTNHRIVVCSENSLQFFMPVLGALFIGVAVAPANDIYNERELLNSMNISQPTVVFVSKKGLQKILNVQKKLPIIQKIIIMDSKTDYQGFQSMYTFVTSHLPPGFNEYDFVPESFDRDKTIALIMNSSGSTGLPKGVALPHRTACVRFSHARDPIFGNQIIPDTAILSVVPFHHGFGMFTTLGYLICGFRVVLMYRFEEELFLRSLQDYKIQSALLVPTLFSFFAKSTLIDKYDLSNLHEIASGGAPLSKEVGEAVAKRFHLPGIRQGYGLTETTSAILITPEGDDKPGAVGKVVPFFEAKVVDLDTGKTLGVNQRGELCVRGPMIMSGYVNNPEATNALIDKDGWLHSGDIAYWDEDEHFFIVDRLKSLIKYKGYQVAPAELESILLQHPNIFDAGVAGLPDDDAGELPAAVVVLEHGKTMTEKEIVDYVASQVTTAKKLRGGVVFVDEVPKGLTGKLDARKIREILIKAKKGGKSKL
# Sequence of zebrafish Estrogen Receptor (ESR1), esr1 (gene 259252) (P57717 whole entry, looked up, the tested form may be a part): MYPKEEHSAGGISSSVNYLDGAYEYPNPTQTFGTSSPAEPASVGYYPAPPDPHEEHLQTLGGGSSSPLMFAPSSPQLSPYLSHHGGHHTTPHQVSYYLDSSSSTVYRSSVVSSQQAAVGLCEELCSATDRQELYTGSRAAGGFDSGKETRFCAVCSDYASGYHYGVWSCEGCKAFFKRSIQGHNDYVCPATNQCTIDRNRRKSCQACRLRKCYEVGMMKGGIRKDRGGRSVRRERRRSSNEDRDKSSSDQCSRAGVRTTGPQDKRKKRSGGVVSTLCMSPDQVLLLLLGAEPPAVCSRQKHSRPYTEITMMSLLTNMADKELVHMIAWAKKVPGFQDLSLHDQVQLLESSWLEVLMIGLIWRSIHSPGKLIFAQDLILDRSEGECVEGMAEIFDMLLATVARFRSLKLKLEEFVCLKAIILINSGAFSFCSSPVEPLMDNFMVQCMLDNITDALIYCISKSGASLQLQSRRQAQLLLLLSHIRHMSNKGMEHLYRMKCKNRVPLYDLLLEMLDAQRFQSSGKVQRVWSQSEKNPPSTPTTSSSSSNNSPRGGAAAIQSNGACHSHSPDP
smiles,measurement,setting,value
CC(C)(C)c1cc(O)c(C(C)(C)C)cc1O,outcome,[1],inactive
same,outcome,[2],inactive
same,AC50,[3],186 µM (active)
same,outcome,[4],inactive
CCOc1ccc2c(c1)C(C)=CC(C)(C)N2,outcome,[5],inactive
O=c1[nH]cc(F)c(=O)[nH]1,AC50,[6],2.42 µM (active)
same,AC50,[7],1.76 µM (active)
CC(=O)Oc1ccccc1C(=O)O,outcome,[6],inactive
same,outcome,[7],inactive
CCc1c(C(=O)NN2CCCCC2)nn(-c2ccc(Cl)cc2Cl)c1-c1ccc(Br)cc1,AC50,[6],12.7 µM (active)
same,AC50,[7],10.8 µM (active)
CC(CO)OC(C)CO (stereo unspecified) (tested in a mixture with another compound),outcome,[6],inactive
Cc1ccc(C)c(C)c1,outcome,[6],inactive
same,outcome,[7],inactive
CCCCCCCCCCC,outcome,[6],inactive
O=C(O)Cc1ccccc1Nc1c(Cl)cccc1Cl,AC50,[6],42.1 µM (active)
same,AC50,[7],50 µM (active)
CC(=O)C(C)=CC1C(C)=CCCC1(C)C (stereo unspecified),outcome,[6],inactive
same,AC50,[7],9.92 µM (active)
CCCCCCCC=O,outcome,[6],inactive
same,outcome,[7],inactive
c1cc(-c2ccncc2)ccn1,outcome,[6],inactive
same,outcome,[7],inactive
CCOC(=O)C(C)(C)Oc1ccc(Cl)cc1,outcome,[6],inactive
same,outcome,[7],inactive
Cc1nc(C)nc(N2C[C@@H](C)N(c3ccnc([C@@H](C)O)n3)[C@@H](C)C2)n1,outcome,[6],inactive
same,outcome,[7],inactive
CC1(C)NC(=O)NC1=O,outcome,[6],inactive
same,outcome,[7],inactive
Cc1cc(NC(=O)C(=O)O)cc(C)c1Oc1ccc(O)c2c1CCC2,AC50,[8],79.3 µM (active)
same,outcome,[7],inactive
same,outcome,[5],inactive
CC1(C)CC(N=C=O)CC(C)(CN=C=O)C1 (stereo unspecified),AC50,[6],25.5 µM (active)
same,outcome,[7],inactive
Cc1cccc(Nc2cc(Cl)nc(SCC(=O)O)n2)c1C,outcome,[6],inactive
same,outcome,[7],inactive
C[Si]1(C)O[Si](C)(C)O[Si](C)(C)O[Si](C)(C)O1,outcome,[6],inactive
same,outcome,[7],inactive
CC(C)c1ccc(C(=O)N=C(N)N)cc1S(C)(=O)=O,outcome,[6],inactive
same,outcome,[7],inactive
CCCCCCCCCCCCCCCCCC(=O)O,outcome,[6],inactive
same,AC50,[7],25 µM (active)
NCC1(Cc2noc(=O)[nH]2)CCCCC1,outcome,[6],inactive
same,outcome,[7],inactive
COc1ccc2c(c1)c(CC(=O)O)c(C)n2C(=O)c1ccc(Cl)cc1,AC50,[6],37 µM (active)
same,AC50,[7],25.4 µM (active)
NS(=O)(=O)c1cc2c(cc1Cl)NCNS2(=O)=O,outcome,[6],inactive
same,outcome,[7],inactive
NC(=O)Cn1c(=O)cc(CCN2CCN(c3nccc4sccc34)CC2)c2ccc(F)cc21,outcome,[6],inactive
same,AC50,[7],12.1 µM (active)
COCCOC[C@H](CC1(C(=O)NC2CCC(C(=O)O)CC2)CCCC1)C(=O)Oc1ccc2c(c1)CCC2 (stereo partly specified),outcome,[6],inactive
same,AC50,[7],16.5 µM (active)
Cc1ccc2ncccc2c1,outcome,[6],inactive
same,outcome,[7],inactive
CCCCCC(=O)O,outcome,[6],inactive
same,outcome,[7],inactive
Cc1cccc(C)c1O,outcome,[8],inactive
same,outcome,[7],inactive
same,outcome,[9],inactive
same,outcome,[5],inactive
Nc1ccc2c(c1)C(=O)c1ccccc1C2=O,outcome,[6],inactive
same,AC50,[7],14.1 µM (active)
Cc1nc(-c2ccc3c(c2)CCN(CCC2CCC(NC(=O)/C=C/c4ccc(F)cc4)CC2)CC3)no1 (stereo unspecified),outcome,[6],inactive
same,AC50,[7],16.8 µM (active)
same,outcome,[9],inactive
CCCCCCC(=O)OCC,AC50,[6],87.7 µM (active)
same,outcome,[7],inactive
same,outcome,[9],inactive
COc1cccc2c1C(=O)c1c(O)c3c(c(O)c1C2=O)C[C@@](O)(C(=O)CO)C[C@@H]3O[C@H]1C[C@H](N)[C@H](O)[C@H](C)O1,AC50,[6],0.0985 µM (active)
same,AC50,[7],0.0588 µM (active)
same,outcome,[9],inactive
Cc1ccc(Cl)cc1,outcome,[9],inactive
CCCCCCCCCCO,outcome,[7],inactive
CNCc1cc(F)ccc1Oc1ccc(Cl)c(Cl)c1,AC50,[6],75.9 µM (active)
same,AC50,[7],67.4 µM (active)
same,AC50,[9],29.9 µM (active)
COc1ccc(S(=O)(=O)N2C(=O)[C@@](c3ccccc3OC)(N3C[C@H](O)C[C@H]3C(=O)N(C)C)c3cc(Cl)ccc32)c(OC)c1,AC50,[6],20.3 µM (active)
same,AC50,[7],20.5 µM (active)
same,AC50,[9],24.3 µM (active)
Clc1cc(Cl)c(Cl)cc1Cl,outcome,[6],inactive
same,outcome,[7],inactive
same,outcome,[9],inactive
COc1cc(C=O)ccc1O,outcome,[5],inactive
FC(F)(F)C(F)(F)C(F)(F)C(F)(F)C(F)(F)C(F)(F)CCI,outcome,[6],inactive
same,outcome,[7],inactive
same,outcome,[9],inactive
Cc1cccc([N+](=O)[O-])c1C,outcome,[6],inactive
same,outcome,[7],inactive
Cc1ccc(C(C)C)c(O)c1,outcome,[6],inactive
same,outcome,[7],inactive
same,outcome,[9],inactive
O=C(N[C@@H](Cc1ccccc1)[C@@H](O)C(=O)N1C[C@@H](O)[C@@H](O)C1)c1cc2cc(Cl)ccc2[nH]1,AC50,[6],69.6 µM (active)
same,AC50,[7],30.9 µM (active)
same,AC50,[9],55.2 µM (active)
COc1cc(/C=C/C(=O)CC(=O)/C=C/c2ccc(O)c(OC)c2)ccc1O,AC50,[6],27 µM (active)
same,AC50,[7],23.2 µM (active)
same,outcome,[9],inactive
same,outcome,[5],inactive
O=C(O)CCCCC(=O)O,AC50,[6],9.92 µM (active)
same,AC50,[7],3.82 µM (active)
COc1cc(-c2nc(NC(=O)c3cc4cc(C)cc(C)c4n3CC(=O)O)sc2CCC2CCCCC2)c(OC)cc1Cl,AC50,[6],9.71 µM (active)
same,AC50,[7],9.23 µM (active)
same,AC50,[9],11.4 µM (active)
COCCOCCOC,outcome,[7],inactive
same,outcome,[5],inactive
NCCO,outcome,[6],inactive
same,outcome,[7],inactive
CN1CCN(Cc2cc(-c3ccc4[nH]c(=O)oc4c3)co2)[C@@H](c2ccc(F)cc2)C1,AC50,[9],50.8 µM (active)
C=CCOC(=O)c1ccccc1C(=O)OCC=C,outcome,[7],inactive
CC(=O)OCCOCCOCCOC(C)=O,outcome,[7],inactive
O=C(OCCCCCOC(=O)c1ccccc1)c1ccccc1,AC50,[6],90.1 µM (active)
same,AC50,[7],77.9 µM (active)
CCCCCCCCCCCC(=O)OC,outcome,[6],inactive
same,outcome,[7],inactive
CCCCCCCCCCCCCO,outcome,[6],inactive
same,outcome,[7],inactive
Oc1ccc2c(c1)OC[C@@H](N1CCC(O)(c3ccc(F)cc3)CC1)[C@H]2O,outcome,[6],inactive
same,outcome,[7],inactive
same,outcome,[9],inactive
CCCCCCOCCO,outcome,[7],inactive
CC(=O)OC/C=C(\C)CCC=C(C)C,outcome,[6],inactive
same,outcome,[7],inactive
same,outcome,[9],inactive
C1CCC(SSC2CCCCC2)CC1,AC50,[6],77.7 µM (active)
same,AC50,[7],78.3 µM (active)
same,AC50,[9],92.3 µM (active)

# From PubChem BioAssay (EPA / NIEHS)
